The values below come from article PMC12864922, “TDP-43 directly inhibits mRNA accumulation in neurites through modulation of mRNA stability”.

In all, about 9,900 sequences were measured (“r (bound/input frequency ratio)”: median about 0.7, highest 2% from about 6.5 on). For the sample, the highest values were picked, then their nearest neighbours and some sequences at random.

B1: ENSMUSG00000031028.526|Tub (ssRNA)
RNA: GGGAGUUCUACAGUCCGACGAUCGCUUCGAUAUCCGCAUGCUACUUUCUCUUUUAUGGAAAUGGCAGGUCUAUUUGCCUCAAACGUUAUGUAGAAGUAGUUCUAAGUUUAACAAGCAAUAGAGAUGACUGCUUAGCUAGGAUCUGCAGGGAGCUCUGCUCUGCAAGCACAACACCUGUCUCAUAGAUGGACAGCCUGGUUUCCCUUCUCAGCAGUCCUGGCCUCCCCUUCUCUGUAUUCCUUGCCCCAGCUACGAUAUCCUCAUGGGAUUUCAGGAUGCCAGGUGCCAUCAAAGCAUGCUUUUCUCUUGCGGUCGCACUAGUGUGGAAUUCUCGGGUGUCAAGG
B2: ENSMUSG00000061578.913|Ksr2|118:122 (ssRNA)
RNA: GGGAGUUCUACAGUCCGACGAUCGCUUCGAUAUCCGCAUGCUACAGAGACAGAUUUCCCAGAAUCCCUGGGCCACUUCUCAAUUCUACCCAUGACAGACAUGUCCCAUCCAUGAGCCCAGAUAGUCAAAGACUUCAGCACAAGGGUGUUUAGAGUAGGCACACACGAAGUAUCAAUAAGGUUAUUGAGAUGAGGAUUUAGAAAGAUCCAUGUAUAAAAGGUCUAGAAGGAUGAAGAUCUAAAACAAGAAGACUGCAUGUUAACGCUCCUGCCACUGUUGCCCCUUCCUUUACCCUUGGCAGACCUCUUGCGGUCGCACUAGUGUGGAAUUCUCGGGUGUCAAGG
B3: ENSMUSG00000042529.382|Kcnj12 (ssRNA)
RNA: GGGAGUUCUACAGUCCGACGAUCGCUUCGAUAUCCGCAUGCUAUAAGGUGGGUUUCAUGCUCACCAACCUGAACUGGUCAGGCUGGAUGCUGGCCACAGACAUGAUCAGUCCGACUUGAGUCCCUGCCCUGCCCUGGUUAUGCAGGCUGUACGACGCAGUGUGCAUCAGUCUGAGGAGUCUGGUGGUAAGUAAGCCUCUGCAGCAGACCCUGUCGGAGGCCAUGGGGGCGUGUGUGUGUGUGUGUGUGUGUGUGUGUGUGUGUGUGUGUGUGUGUGUGUGUGAACAUGUGUGAGGGUGUGGAGCUCUUGCGGUCGCACUAGUGUGGAAUUCUCGGGUGUCAAGG
B4: ENSMUSG00000061578.39|Ksr2 (ssRNA)
RNA: GGGAGUUCUACAGUCCGACGAUCGCUUCGAUAUCCGCAUGCUAAGGGUCCCAUGUGUGGUGUGAAGGAGCCACAGACUGAGCACACCACCUCGGACUGUGGAGACCAAGACACAUGCCCAGUGGGCAGACUCAGACUCACACGCUGGACCAGUGUGUGCGCAUGUGUCUACACAUGGACAGGGCCAACUGCUAUCCUUCUGCCUGGACGAGCCAGCUGUGGAGUGUCCCAGCUGUGCUAUCCUGGAACACAGAACCAGGAUGGAACCAGAAACAAUACACCUGCUCCGUUGUCAAGGCUUCUACUCUUGCGGUCGCACUAGUGUGGAAUUCUCGGGUGUCAAGG
B5: ENSMUSG00000042529.385|Kcnj12 (ssRNA)
RNA: GGGAGUUCUACAGUCCGACGAUCGCUUCGAUAUCCGCAUGCUACACCAACCUGAACUGGUCAGGCUGGAUGCUGGCCACAGACAUGAUCAGUCCGACUUGAGUCCCUGCCCUGCCCUGGUUAUGCAGGCUGUACGACGCAGUGUGCAUCAGUCUGAGGAGUCUGGUGGUAAGUAAGCCUCUGCAGCAGACCCUGUCGGAGGCCAUGGGGGCGUGUGUGUGUGUGUGUGUGUGUGUGUGUGUGUGUGUGUGUGUGUGUGUGUGUGAACAUGUGUGAGGGUGUGGAGGUCCCAGGGUGUGUGUAUCUCUUGCGGUCGCACUAGUGUGGAAUUCUCGGGUGUCAAGG
B6: ENSMUSG00000061578.1090|Ksr2 (ssRNA)
RNA: GGGAGUUCUACAGUCCGACGAUCGCUUCGAUAUCCGCAUGCUAAGCAGCCAACCAUGAAAAUAGAGGUUUGUAAUGUACAGAAGGCUGGGGGAGCUUUCAGGGGUGUGGCCAGUUAUGUACAGAUGUGAAGCUGAGGUCUGAAGGAAAUGGAGGAAGUAGGAAGAUCAGACUGGUUGAAUUAGAAGUCUGUCACUCUAGGUGCUAAGUGACCUUGGACCCAGUCAGUUCUUGGAUUUCUGUUGUAGCCCAGGCUAGCCUCGAACCCUUGAUCCUCCUGUUCCUGGUAGAGAAACAGCCACUAACUCUUGCGGUCGCACUAGUGUGGAAUUCUCGGGUGUCAAGG
B7: ENSMUSG00000042529.380|Kcnj12 (ssRNA)
RNA: GGGAGUUCUACAGUCCGACGAUCGCUUCGAUAUCCGCAUGCUAUUUAAAUUUGGGUAAGGUGGGUUUCAUGCUCACCAACCUGAACUGGUCAGGCUGGAUGCUGGCCACAGACAUGAUCAGUCCGACUUGAGUCCCUGCCCUGCCCUGGUUAUGCAGGCUGUACGACGCAGUGUGCAUCAGUCUGAGGAGUCUGGUGGUAAGUAAGCCUCUGCAGCAGACCCUGUCGGAGGCCAUGGGGGCGUGUGUGUGUGUGUGUGUGUGUGUGUGUGUGUGUGUGUGUGUGUGUGUGUGUGAACAUGUGUCUCUUGCGGUCGCACUAGUGUGGAAUUCUCGGGUGUCAAGG
B8: ENSMUSG00000031028.210|Tub (ssRNA)
RNA: GGGAGUUCUACAGUCCGACGAUCGCUUCGAUAUCCGCAUGCUAAAUGUAUAAGGUUGGAAACCUUUCAGUAGGGAAUCAGGCAGUUCCCUGUUGAAAGUUGUCUGAGUUUUUGCACACCAUUCUGAUCUGAUGUGGCCUGUGCCUGGCUCCUCUAUGAGGACUUCGAGCUGUGCACAGACCUUAGCAGGACCACUGCACACUUUGUGUCUGUGUGACAGGCAGCCCAAGGGUUCUGGGGCUGGGCUUGGACACGCCCUCCAUUGGGAUGGCACCACUCAUCUGGUGGGCUUGGGAACUCCAAGCUCUUGCGGUCGCACUAGUGUGGAAUUCUCGGGUGUCAAGG
B9: ENSMUSG00000042529.384|Kcnj12 (ssRNA)
RNA: GGGAGUUCUACAGUCCGACGAUCGCUUCGAUAUCCGCAUGCUACAUGCUCACCAACCUGAACUGGUCAGGCUGGAUGCUGGCCACAGACAUGAUCAGUCCGACUUGAGUCCCUGCCCUGCCCUGGUUAUGCAGGCUGUACGACGCAGUGUGCAUCAGUCUGAGGAGUCUGGUGGUAAGUAAGCCUCUGCAGCAGACCCUGUCGGAGGCCAUGGGGGCGUGUGUGUGUGUGUGUGUGUGUGUGUGUGUGUGUGUGUGUGUGUGUGUGUGUGAACAUGUGUGAGGGUGUGGAGGUCCCAGGGUGUCUCUUGCGGUCGCACUAGUGUGGAAUUCUCGGGUGUCAAGG
B10: ENSMUSG00000043670.183|Diras1|29:33;126:130;160:164;174:183;189:196;229:233 (ssRNA)
RNA: GGGAGUUCUACAGUCCGACGAUCGCUUCGAUAUCCGCAUGCUAGACAGAAUCUGAGCCUCUUUGCUGGUCAACACAACUCUGGAGACUGUCCCCCAUGUCUGCCCUGAGUUACGGAGCCCCUGUGGUAUCUGCGAGACUGUCCAGGAGACUUGAGUGGCUCCUGGGCCACACACCCACCCAGAUGAGGGUGACUUAGAAUUCACACAUUAUGUGCCACACACACACGAUGGCACACACACUGUCUUGGGAUGGGGUGUUCUUGCACCACUUACACAUCUUAGUGAGACCACAGUGUAAGUGGCCUCUUGCGGUCGCACUAGUGUGGAAUUCUCGGGUGUCAAGG
B11: ENSMUSG00000061578.23|Ksr2 (ssRNA)
RNA: GGGAGUUCUACAGUCCGACGAUCGCUUCGAUAUCCGCAUGCUAGUGAUGACGUCACAGAGGCUGUCCACACCUUCGACUUGUACCCCGUUACUCAGGCACGAUCAGGGACCACUCAACUAGGACCAAACUGGGCCAGAGAGGGUCCCAUGUGUGGUGUGAAGGAGCCACAGACUGAGCACACCACCUCGGACUGUGGAGACCAAGACACAUGCCCAGUGGGCAGACUCAGACUCACACGCUGGACCAGUGUGUGCGCAUGUGUCUACACAUGGACAGGGCCAACUGCUAUCCUUCUGCCUGGACUCUUGCGGUCGCACUAGUGUGGAAUUCUCGGGUGUCAAGG
B12: ENSMUSG00000042529.381|Kcnj12 (ssRNA)
RNA: GGGAGUUCUACAGUCCGACGAUCGCUUCGAUAUCCGCAUGCUAUUUGGGUAAGGUGGGUUUCAUGCUCACCAACCUGAACUGGUCAGGCUGGAUGCUGGCCACAGACAUGAUCAGUCCGACUUGAGUCCCUGCCCUGCCCUGGUUAUGCAGGCUGUACGACGCAGUGUGCAUCAGUCUGAGGAGUCUGGUGGUAAGUAAGCCUCUGCAGCAGACCCUGUCGGAGGCCAUGGGGGCGUGUGUGUGUGUGUGUGUGUGUGUGUGUGUGUGUGUGUGUGUGUGUGUGUGUGAACAUGUGUGAGGGUCUCUUGCGGUCGCACUAGUGUGGAAUUCUCGGGUGUCAAGG
B13: ENSMUSG00000043670.121|Diras1 (ssRNA)
RNA: GGGAGUUCUACAGUCCGACGAUCGCUUCGAUAUCCGCAUGCUAUGUCUGCACACCAGGGUGGAUGGGCCCGAGGGCUGGGCCUCAGGCACCAGGCAAUAAACACAGGGCCUGCAGCAAUGCCCUGGCCACCCCGAGUACCACCUCUGGAAUAGCAGACGCCCACAGCACAAGCCCAGGACUGUCCCUUCAGGGGAGGCACACUGGAACCCUGAACUUGGAGUGUGGAGUGGCUGCCUGGACACUGCCCACCUGGACACCAGCCUUCUGCUGAGAUAGAGACCUUGGCACAGUGGCACCUCGACCUCUUGCGGUCGCACUAGUGUGGAAUUCUCGGGUGUCAAGG
B14: ENSMUSG00000042529.383|Kcnj12 (ssRNA)
RNA: GGGAGUUCUACAGUCCGACGAUCGCUUCGAUAUCCGCAUGCUAGGGUUUCAUGCUCACCAACCUGAACUGGUCAGGCUGGAUGCUGGCCACAGACAUGAUCAGUCCGACUUGAGUCCCUGCCCUGCCCUGGUUAUGCAGGCUGUACGACGCAGUGUGCAUCAGUCUGAGGAGUCUGGUGGUAAGUAAGCCUCUGCAGCAGACCCUGUCGGAGGCCAUGGGGGCGUGUGUGUGUGUGUGUGUGUGUGUGUGUGUGUGUGUGUGUGUGUGUGUGUGUGAACAUGUGUGAGGGUGUGGAGGUCCCACUCUUGCGGUCGCACUAGUGUGGAAUUCUCGGGUGUCAAGG

This experiment deals with TDP-43 (Homo sapiens, UniProt Q13148 1-414). In words: RNA Bind-n-Seq with designed 260-mer pool; 25 mM Tris-HCl, 150 mM KCl, 3 mM MgCl2, BSA (printed 500 mg/mL), 20 units/mL SUPERase IN; pH not stated; 500 nM RNA pool, 1 h, 4 C; TDP-43 5, 50, 500 nM; high values mean tight binding. The settings on record: protein: recombinant; tags: SBP (GST cleaved off with PreScission; pGEX-GST-SBP). A digest of the protocol: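 In 25 mM Tris-HCl, 150 mM KCl, 3 mM MgCl2, BSA and SUPERase IN, 500 nM of an in vitro-transcribed 260-nt 3′ UTR oligo pool was incubated for 1 h at 4 °C with SBP-tagged TDP-43 (5, 50 or 500 nM) captured on streptavidin beads. RNA remaining after washes was biotin-eluted, reverse transcribed, PCR-amplified and sequenced. Binding, R, is the bound-sample abundance of each oligo, normalized to mapped reads, divided by its abundance in input. Each duplicate used a separate, independent protein batch.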
Chain of TDP-43 (Q13148 whole entry): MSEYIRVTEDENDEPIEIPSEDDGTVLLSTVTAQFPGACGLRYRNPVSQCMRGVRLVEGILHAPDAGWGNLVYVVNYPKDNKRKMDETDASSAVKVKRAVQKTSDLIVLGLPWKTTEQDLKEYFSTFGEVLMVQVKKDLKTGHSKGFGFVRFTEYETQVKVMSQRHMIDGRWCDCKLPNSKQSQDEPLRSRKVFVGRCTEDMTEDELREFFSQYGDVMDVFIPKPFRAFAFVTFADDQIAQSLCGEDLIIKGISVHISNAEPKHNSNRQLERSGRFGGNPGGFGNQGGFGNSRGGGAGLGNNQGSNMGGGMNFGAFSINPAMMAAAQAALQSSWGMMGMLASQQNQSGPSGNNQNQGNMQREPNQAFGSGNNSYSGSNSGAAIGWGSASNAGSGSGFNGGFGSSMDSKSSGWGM
As to B1, the binding signal was 0.219 R (bound/input frequency ratio).
Next, B2: 0.457 R (bound/input frequency ratio); B3: 6.14 R (bound/input frequency ratio); B4: 0.764 R (bound/input frequency ratio).
The result for B5 reads 7.81 R (bound/input frequency ratio); that for B6, 1.34 R (bound/input frequency ratio); that for B7, 7.35 R (bound/input frequency ratio).
With B8, the binding signal is 2.94 R (bound/input frequency ratio).
Next, B9: 7.66 R (bound/input frequency ratio); B10: 0.711 R (bound/input frequency ratio); B11: 0.299 R (bound/input frequency ratio).
Take B12: the binding signal was 6.18 R (bound/input frequency ratio).
Next, B13: 0.914 R (bound/input frequency ratio); B14: 8.12 R (bound/input frequency ratio).
